Out of some 200,000 compounds screened, about 700 (0.35%) were called active. This is one part of a sample in which actives are shown more often than they occur. Unmarked numbers belong to inactive results.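 The calls were made as follows: active = inhibition above a set limit, the mean inhibition across all tested compounds plus 3 SD (cut at about 34% in these data); inactive = the rest.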
Assay: blockers of IFN-gamma driven STAT1 reporter – cell-based, HTS, luciferase reporter, primary screen (AID 920);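 also: 0% = IFN-gamma with DMSO and 100% = IFN-gamma with 300 µM nifuroxazide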
Settings: NIH 3T3 STAT1-luciferase reporter, luminescence, at 5.5 µM, hits give high values

SMILES | inhibition
COc1ccc(-c2noc(-c3cccc(OC)c3OC)n2)cc1OC | -49.2%
N/C(=N\OC(=O)Cc1ccccc1[N+](=O)[O-])c1ccc(Br)cc1 | 0.32%
Cc1nnc(CN(C)Cc2cn[nH]c2-c2ccc(-c3ccccc3)cc2)o1 | -18.1%
O=C(C1=C[C@H](c2coc3ccccc3c2=O)C[C@H](OCc2ccc(CO)cc2)O1)N1CCN(Cc2ccccc2)CC1 | 7.51%
O=C(O)c1ccc(N/N=C/c2ccc3ncccc3c2)cc1 | 37.4% (active)
Cc1ccc2[nH]c(C)c(CCNC(=O)NC3CCCCC3)c2c1 | 8.57%
CCOc1ccc(OCc2ccc(C(=O)Nc3cccc(C)n3)o2)cc1 | -24.1%
COc1ccc(C2c3c(C)nn(-c4ccccc4)c3NC(=O)N2c2ccccc2)cc1 (stereo unspecified) | -3.45%
O=c1c2ccccc2nc2n1C1(CCCCC1)Cc1ccccc1-2 | -5.21%
CC[C@H]1CN2CCc3cc(OC)c(OC)cc3[C@@H]2C[C@@H]1C[C@H]1NCCc2cc(OC)c(OC)cc21 | 71.5% (active)
CCn1c(SCC(=O)Nc2ccc(OC)c(OC)c2)nnc1-c1c[nH]c2ccccc12 | 3.46%
Cc1cc(C)n(CCNC(=O)CC2C(=O)NCCN2Cc2ccc(C)o2)n1 (stereo unspecified) | 4.76%
Cc1cc(C)nc(Nc2ncn[nH]2)n1 | -2.94%
Cc1ncoc1C(=O)NCCC(c1ccccc1)c1ccccc1 | -1.04%
S=C(NCCc1ccccc1)N1CCn2cccc2C1c1ccncc1 (stereo unspecified) | 21.8%
Cc1cc(O)c(NC(=O)c2ccc(C)c([N+](=O)[O-])c2)cc1C | -3.86%
Cc1ccc(N/C(N)=N/c2nc(C(F)(F)F)cc(C(F)(F)F)n2)cc1 | -12.9%
Cc1cc(Cl)ccc1OCCCC(=O)NCc1ccncc1 | -1.56%
Cc1noc(C)c1CCC(=O)O | 3.78%
Cc1ccc(C(=O)Cn2cccn2)cc1 | -6.86%
O=C(COC(=O)CCc1ccc(S(=O)(=O)N2CCOCC2)cc1)Nc1cccc(Cl)c1 | -8.09%

SMILES | inhibition
CN(C)CCNC(CC(=O)Nc1ccc(Cl)c(Cl)c1)C(=O)O (stereo unspecified) | 0.9%
CSC(=S)N/N=C/c1c[nH]c2ccccc12 | -6.4%
Cc1ccccc1-n1cc(CNC(=O)CC2C(=O)NCCN2C/C=C/c2ccccc2)cn1 (stereo unspecified) | -1.08%
COc1ccc(N2CCN(C(=O)c3ccc4c(Cl)c5c(nc4c3)CCCC5)CC2)cc1 | 1.44%
COc1ccc(CC(=O)Nc2cc(S(=O)(=O)N3CCCCC3)ccc2N2CCN(C)CC2)cc1 | 1.82%
CCc1ccc2oc(-c3ccc(N)cc3)nc2c1 | 34.5% (active)
CCOC(=O)N1CCN(C(=O)C2CCN(c3ncnc4c3sc3cccc(F)c34)CC2)CC1 | 37.1% (active)
Cc1noc(C)c1/C=N/Nc1ccc2ccccc2n1 | -64.7%
O=C(CCN1CCN(c2ccccc2)CC1)NNC(=S)Nc1ccccc1 | 12.2%
CCOC(=O)C1(Cc2ccc(Cl)cc2)CCN(C(=O)C2=NNC(=O)CC2)CC1 | 2.27%
CCCCn1c(O)c(N=NC(=O)Cn2c(C(F)(F)F)nc3ccccc32)c2ccccc21 | -1.73%
COc1ccc(-c2cn3ccsc3n2)cc1 | -38.6%
CCn1c(CSc2nc(C)cc(C)n2)nnc1SCC(N)=O | -4.79%
COc1ccc(C(=O)/C=C/Nc2ccccn2)cc1 | 82.5% (active)
CCCN1C(=O)C(Cc2nc3ccccc3c(=O)n2-c2ccccc2)c2cc(C)ccc21 (stereo unspecified) | 6.11%
O=C(NCCCO)/C(=C\C=C\c1ccccc1)NC(=O)c1ccccc1Cl | 3.7%
COc1ccc(NC(=S)NCCN2CCC(C)CC2)cc1 | 4.93%
CC(C)(C)c1ccc(Oc2ccc(N)cc2)cc1 | 64.1% (active)
CCN(/N=C/c1ccccc1)c1cc(=O)n(C)c(=O)[nH]1 | 1.47%
S=C(Nc1ccc2c(c1)OCO2)N1CCCC1 | -9.5%
O=C(COC(=O)c1ccc(F)cc1)Nc1nc2ccc([N+](=O)[O-])cc2s1 | -0.42%

SMILES | inhibition
CCOc1c(Cl)cc(/C=N/O)cc1OC | 5.54%
CCc1cc2c(NC3CCCC3)ncnc2s1 | 22.1%
S=C(Nc1ccc(Br)cc1Cl)N1CCC2(CC1)OCCO2 | -18.2%
C=CCN(C(=O)c1cc(C)cc(C)c1)C1(C(=O)Nc2ccccc2)CCN(C(C)C)CC1 | -4.59%
Cc1nc2ccccc2c(C)c1C(=O)c1ccc(F)cc1 | 15.9%
COc1ccc(/C=N/NC(=O)c2ccccc2)cc1OS(=O)(=O)c1ccccc1 | 6.31%
Cc1ccc2[nH]cc(CCCN3C(=O)c4ccccc4C3=O)c2c1 | 0.21%
CCc1ccc(-c2nn(-c3ccccc3)cc2CSC(=N)N)cc1 | -3.6%
Cc1nn(C)cc1C(=O)Nc1ccccc1Br | -7.01%
C[C@@H]1C[C@@H]2O[C@H]2/C=C\C=C\C(=O)Cc2c(Cl)c(O)cc(O)c2C(=O)O1 | 41.3% (active)
COc1ccc(C2CC(c3cccs3)=NN2c2nc(C)c(C(C)=O)s2)cc1OC (stereo unspecified) | 34.5% (active)
Cn1c(=O)n(C)c2cc(C(=O)Nc3ccc4c(c3)OCO4)ccc21 | 35.6% (active)
CCOC(=O)N1CCN(C(=O)CSc2nnc(-c3c[nH]c4ccccc34)n2CCOC)CC1 | 37.2% (active)
Cc1ccc(-c2nc(-c3cccnc3)sc2CC(=O)Nc2ccc(C)c(Cl)c2)cc1 | 13.7%
CS(=O)(=O)N(Cc1ccccc1)c1ccc(C(=O)NN=C2CCCCCC2)cc1 | 6.58%
CC(CC(=O)O)CC(=O)NNC(=O)c1cccc(Br)c1 (stereo unspecified) | -8.27%
COc1ccc(CCC(=O)OCC(=O)Nc2ccc(C)c(S(=O)(=O)N(C)C)c2)cc1 | 1.53%
O=C(c1cn(-c2ccccc2)nc1-c1cc2ccccc2oc1=O)N1CCOCC1 | 2.66%
O=C(Nc1nc2ccc([N+](=O)[O-])cc2s1)c1ccc(S(=O)(=O)N2CCCc3ccccc32)cc1 | 12.3%

From PubChem BioAssay AID920 (The Scripps Research Institute Molecular Screening Center, 2007)
